The results in this text go back to PubChem BioAssay (Tox21).

Results filed as inconclusive are left out. Calls of active or inactive are those of the source. Unless noted, calls follow the shape of the dose curve; as a rule, active = well fitted curve in the direction sought with a large enough effect in the repeat runs; inconclusive = weak or mixed curves; inactive = no such curve, though single readings can be large; an effect the other way counts as inactive or inconclusive.

Experiment [1] can be described thus: qHTS assay for small molecules that induce genotoxicity in human embryonic kidney cells expressing luciferase-tagged ATAD5 (AID 651632). Also: nearly all actives have a fitted effect of over 15% in size. Also: potency is read from the fitted curve at half-maximal effect. The method in brief: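 Quantitative HTS in HEK293T expressing luciferase-tagged ATAD5, whose levels rise upon DNA damage. Exposure ran 16 hr at 37C and 5% CO2, with luminescence read 30 min after Amplite addition at room temperature.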
For orientation: In qHTS, concentration-response curves come from the screen itself.

The nature of experiment [2]: qHTS assay for small molecule agonists of the p53 signaling pathway - cell viability (AID 651633; calls by dose curve;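 also: p53RE-bla HCT reporter cells with a stable beta-lactamase p53 reporter; series mostly up to about 83 µM; nearly all actives have a fitted effect of over 30% in size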). Summed up:
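Viability counter-read: CellTiter-Glo luminescence (30 min, room temperature) in the same p53RE-bla plates. These plates had been exposed to compounds for 16 h at 37 C.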

Experiment [3] can be described thus: qHTS assay for small molecules that induce genotoxicity in human embryonic kidney cells expressing luciferase-tagged ATAD5 - cell viability (AID 651634; calls by dose curve; also: nearly all actives have a fitted effect of over 25% in size). Summed up: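 After 15.5 hr incubation with compound at 37C, 5% CO2, HEK293T ATAD5-luciferase cells received CellTiter-Fluor reagent; fluorescence intensity was quantified following 30 min at 37C.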
The nature of experiment [4]: qHTS assay for small molecule disruptors of the mitochondrial membrane potential - cell viability (AID 720634; calls by dose curve;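 also: human HepG2 liver cancer cells; series mostly up to about 83 µM; nearly all actives have a fitted effect of over 20% in size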). Summed up:
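ATP-based luminescent viability readout (CellTiter-Glo, 30 min, room temperature) in HepG2 cells multiplexed with the m-MPI membrane potential dye; compound exposure lasted 1 hr at 37 C.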

Experiment [5] in a line: qHTS assay for small molecule disruptors of the mitochondrial membrane potential (AID 720635). The method in brief: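 Mitochondrial membrane potential tracked with Mito-MPS dye, red aggregates (ex 540/em 590 nm) against green monomers (ex 490/em 535 nm). Compound treatment 1 hr at 37C, dye 30 min in HepG2.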
The nature of experiment [6]: qHTS assay to test for compound auto fluorescence at 590 nm (red) in HepG2 cells (AID 720674). Summed up: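 We screened compounds on adherent HepG2 cells, incubating them for an hour at 37 C in 5% CO2 before reading emission at 590 nm under 540 nm excitation; values reflect equivalence to Rose Bengal sodium fluorescence.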
Experiment [7] in a line: qHTS assay to test for compound auto fluorescence at 535 nm (green) in HepG2 cells (AID 720675).
The nature of experiment [8]: qHTS assay to test for compound auto fluorescence at 460 nm (blue) in HEK293 cells (AID 720678). The method in brief: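 Intrinsic compound fluorescence is recorded in live HEK293 cultures after overnight incubation at 37C, 5% CO2, using excitation 405 nm and emission 460 nm. Values are referenced to triamterene.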
Experiment [9] is described as follows: qHTS assay to test for compound auto fluorescence at 590 nm (red) in HEK293 cells (AID 720679). Summed up: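 Red autofluorescence, HEK293 cells: 2,000 cells/well; attach 4-5 hr 37C; add 23 nL cpd or DMSO; incubate o/n 37C 5% CO2; read Ex540/Em590; Rose Bengal sodium reference.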
Experiment [10] in a line: qHTS assay for small molecule agonists of the p53 signaling pathway (AID 651631; calls by dose curve; also: nearly all actives have a fitted effect of over 15% in size). The method in brief:
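p53RE-bla HCT-116 cells; compounds 16 h, 37 °C; LiveBLAzer B/G FRET substrate 2 h RT; fluorescence intensity read-out, qHTS format.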

For `N#CC(O)c1ccccc1` (configuration not stated), the Potency entry in [1], in experiment [2], in experiment [3], in [4] and in experiment [5] was “inactive” in each case. The molecule was called inactive in experiment [6], in [7], in experiment [8] and in experiment [9].

Consider `CC1(C)C(=O)NC(=O)NC1=O`, for which the Potency entry in [1], in [2], in [3], in experiment [4] and in experiment [5] was “inactive” throughout. In addition, the molecule was called inactive in experiment [6], in [7], in experiment [8] and in experiment [9].

Regarding `Fc1ccc(C2(Cn3cncn3)OC2c2ccccc2Cl)cc1` (configuration not stated), the Potency entry in [1], in experiment [2], in [3] and in experiment [4] was “inactive” each time. For the same molecule, the result in experiment [6], in [7], in experiment [8] and in experiment [9] was inactive.

On to `CCOP(=O)(OCC)OP(=O)(OCC)OCC`, for which the Potency entry in experiment [1], in [2], in experiment [3], in experiment [4] and in experiment [5] was “inactive” throughout. The call in experiment [6], in experiment [7], in experiment [8] and in experiment [9] was inactive.

Take `COc1cc(OC)nc(NC(=O)NS(=O)(=O)c2ncccc2C(=O)N(C)C)n1`: the Potency result in experiment [1], in experiment [2], in experiment [3] and in experiment [4] was “inactive” throughout. Besides, the call in experiment [6], in experiment [7], in experiment [8] and in experiment [9] was inactive.

In the case of `CCCCOC(=O)c1ccccc1N`, the Potency result in [1], in experiment [2], in experiment [3] and in experiment [4] was “inactive” in each case. The result in experiment [6], in experiment [7] and in experiment [8] was inactive.

As for `C[N+](C)=CCl`, the Potency result in experiment [1], in [2], in [3] and in [4] was “inactive” in each case. The call in experiment [6], in experiment [7], in experiment [8] and in experiment [9] was inactive.

As to `Cc1ncsc1CCCl`, the Potency entry in experiment [1], in experiment [2], in experiment [3] and in experiment [4] was “inactive” in each case. The molecule was called inactive in experiment [6], in experiment [7] and in experiment [9].

As for `CCOc1nc(C(Cl)(Cl)Cl)ns1`, the Potency result in [1], in experiment [2], in experiment [3] and in experiment [4] was “inactive” each time. Also, the outcome in [6], in [7], in experiment [8] and in experiment [9] was inactive.

Take `CC(C)CC#N`: the Potency entry in [1], in [2], in [3], in [4] and in [5] was “inactive” each time. Besides, the molecule was classed as inactive in [6], in experiment [7] and in [9].

Regarding `O=C(O)c1cccc(Cl)c1`, the Potency result in experiment [1], in [2], in [3] and in experiment [4] was “inactive” throughout. Besides, the molecule was classed as inactive in [6], in experiment [7], in experiment [8] and in [9].

Consider `Cc1ncc2n1-c1ccc(Cl)cc1C(c1ccccc1F)=NC2`, for which the Potency in [1] was 26.6 µM (active). Further, the Potency entry in experiment [2], in experiment [3] and in experiment [4] was “inactive” each time. Moreover, the molecule was classed as inactive in experiment [6], in experiment [7], in [8] and in experiment [9].

Turning to `O=[N+]([O-])c1cccc(O)c1`, the Potency result in experiment [1], in experiment [2], in experiment [3] and in [4] was “inactive” in each case. The molecule was classed as inactive in experiment [6], in [7], in experiment [8] and in experiment [9].

For `CC1(C)COP(Oc2ccccc2)OC1`, the Potency result in experiment [1], in [2], in experiment [3] and in experiment [4] was “inactive” throughout. Also, the molecule was called inactive in experiment [6], in experiment [7], in [8] and in experiment [9].

Take `Nc1cc2c3c(c1)C(c1ccccc1)=N[C@@H](NC(=O)c1cccnc1)C(=O)N3CC2`: the Potency entry in experiment [1], in experiment [2], in experiment [3] and in experiment [4] was “inactive” in each case. Further, the call in [6], in experiment [7] and in experiment [8] was inactive.

With `Nc1n[nH]c(N)n1`, the Potency result in experiment [1], in [2], in experiment [3] and in [4] was “inactive” each time. The result in experiment [6], in [7], in [8] and in experiment [9] was inactive.

`CCSC(=O)N(CC)C1CCCCC1`: the Potency result in [1], in experiment [2], in [3] and in experiment [4] was “inactive” in each case. The result in experiment [6] and in experiment [7] was inactive.

`c1coc(-c2nc3ccccc3[nH]2)c1`: the Potency entry in [10] and in experiment [3] was “inactive” each time. Further, the molecule was called inactive in experiment [6], in experiment [7], in experiment [8] and in experiment [9].

Take `CCOP(=S)(OCC)SCSc1ccc(Cl)cc1`: the Potency entry in [1], in [2], in experiment [3], in experiment [4] and in experiment [5] was “inactive” in each case. Also, the call in [6], in experiment [7] and in experiment [9] was inactive.

For the molecule `Oc1c(Cl)cccc1Cl`, the Potency entry in experiment [1], in experiment [2], in experiment [3] and in experiment [4] was “inactive” each time. Further, the result in experiment [6], in experiment [7] and in experiment [8] was inactive.

For the molecule `C[C@]12CC[C@H]3[C@@H](CC=C4C[C@@H](O)CC[C@@]43C)[C@@H]1CC[C@@H]2O`, the Potency result in experiment [2] and in experiment [3] was “inactive” in each case. The result in experiment [6], in [7], in experiment [8] and in experiment [9] was inactive.

As for `COC(=O)C(C)Oc1ccc(Oc2ccc(Cl)cc2Cl)cc1` (configuration not stated), the Potency entry in experiment [2], in [3] and in experiment [4] was “inactive” throughout. Also, the call in experiment [6], in [7] and in experiment [8] was inactive.

For `C#CCN1C(=O)COc2cc(F)c(N3C(=O)C4=C(CCCC4)C3=O)cc21`, the Potency result in experiment [3] was “inactive”. Further, the call in experiment [6], in [7], in experiment [8] and in [9] was inactive.

In the case of `CCC#N`, the Potency entry in [1], in experiment [2] and in [3] was “inactive” throughout. Besides, the outcome in experiment [6], in experiment [7] and in experiment [8] was inactive.

For `CCC(C)(C)c1cc(-n2nc3ccccc3n2)c(O)c(C(C)(C)CC)c1`, the Potency result in experiment [2], in experiment [3] and in experiment [4] was “inactive” in each case. Moreover, the molecule was classed as inactive in [6], in [7], in experiment [8] and in [9].

For the molecule `CCN(CC)C(C)C(=O)c1ccccc1` (configuration not stated), the Potency result in experiment [1], in experiment [2], in [3] and in experiment [4] was “inactive” each time. Moreover, the result in experiment [6], in [7] and in experiment [9] was inactive.
